“And” between values parts separate entries of the source, which are not always exact repeats. Equal entries are not always repeated. Records with an inconclusive call do not appear. More than one record can exist for a structure, and the calls need not agree. The source made the active and inactive calls. Unless noted, calls follow the shape of the dose curve; as a rule, active = well fitted curve in the direction sought with a large enough effect in the repeat runs; inconclusive = weak or mixed curves; inactive = no such curve, though single readings can be large; an effect the other way counts as inactive or inconclusive.

The record followed here is PubChem BioAssay (Tox21).

Test [1] can be described thus: qHTS assay to identify small molecule antagonists of the thyroid receptor (TR) signaling pathway (AID 743065). Also: nearly all actives have a fitted effect of over 55% in size. Also: potency is read from the fitted curve at half-maximal effect. In a few lines: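 GH3.TRE-Luc rat pituitary cells carrying two TR response elements driving luciferase were plated for 4 h, given compound plus 1 nM T3 (final), and incubated 23.5 h at 37 C. ONE-Glo luminescence measured reporter inhibition; CellTiter-Fluor fluorescence tracked cytotoxicity.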

Test [2] concerns thyroid hormone receptor (rat, GH3 cells). Nature of the test: qHTS assay to identify small molecule agonists of the thyroid receptor (TR) signaling pathway (AID 743066; calls by dose curve).
Test [3] in a line: qHTS assay to identify small molecule antagonists of the estrogen receptor alpha (ER-alpha) signaling pathway - cell viability counter screen (AID 743074; calls by dose curve;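 also: HEK293 cells carrying ER-alpha-UAS-bla reporter stimulated with 17beta-estradiol; nearly all actives have a fitted effect of over 45% in size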; also: potency is read from the fitted curve at half-maximal effect).
The target in test [4] is Estrogen receptor (Homo sapiens) (UniProt P03372). The test can be described thus: qHTS assay to identify small molecule agonists of the estrogen receptor alpha (ER-alpha) signaling pathway (AID 743075; calls by dose curve;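 also: HEK293 GripTite cells with ER-alpha and UAS-driven beta-lactamase reporter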; also: potency is read from the fitted curve at half-maximal effect).
The target is the same in test [5]. Nature of the test: qHTS assay to identify small molecule agonists of the estrogen receptor alpha (ER-alpha) signaling pathway using the BG1 cell line (AID 743079). Also: nearly all actives have a fitted effect of over 20% in size. Also: potency is read from the fitted curve at half-maximal effect.
Test [6] can be described thus: qHTS assay to identify small molecule antagonists of the estrogen receptor alpha (ER-alpha) signaling pathway using the BG1 cell line (AID 743080; calls by dose curve;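 also: BG1 cells stimulated with 17beta-estradiol alongside compound; nearly all actives have a fitted effect of over 25% in size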; also: potency is read from the fitted curve at half-maximal effect). In a few lines: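 Luciferase inhibition measured with ONE-Glo after 30 min at RT in BG1Luc4E2 cells given test compounds and 17beta-estradiol for 21.5 h at 37 C; CellTiter-Fluor viability read in the same wells beforehand.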

Test [7] is described as follows: qHTS assay to identify small molecule antagonists of the estrogen receptor alpha (ER-alpha) signaling pathway using the BG1 cell line - cell viability counter screen (AID 743081).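 Also: compound given together with 17beta-estradiol as the ER stimulus; series mostly up to about 70 µM; nearly all actives have a fitted effect of over 45% in size.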
The next test has as its target Aromatase (Homo sapiens) (UniProt P11511). Nature of the test: qHTS assay to identify aromatase inhibitors (AID 743083). Also: nearly all actives have a fitted effect of over 55% in size. Also: potency is read from the fitted curve at half-maximal effect.
Test [8] in a line: qHTS assay to identify aromatase inhibitors - cell viability counter screen (AID 743084).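 Also: cells stimulated with testosterone during compound exposure; nearly all actives have a fitted effect of over 55% in size.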 Also: potency is read from the fitted curve at half-maximal effect.
The target in test [9] is Aryl hydrocarbon receptor (Homo sapiens) (UniProt P35869). The test can be described thus: qHTS assay to identify small molecule that activate the aryl hydrocarbon receptor (AhR) signaling pathway (AID 743085). Also: nearly all actives have a fitted effect of over 15% in size. Also: potency is read from the fitted curve at half-maximal effect.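 As to activation: HG2L7.5c1 human HepG2 liver cells with stably integrated DRE-driven firefly reporter; series mostly up to about 70 µM.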 In a few lines: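 Cell line HG2L7.5c1 (human hepatoma, 20× DRE-luc). Plated, 5 h 37C, compound/DMSO added, 24 h 37C. CellTiter-Fluor 30 min 37C → fluorescence; then ONE-Glo 30 min RT → luminescence.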

Test [10] can be described thus: qHTS assay to identify small molecule that activate the aryl hydrocarbon receptor (AhR) signaling pathway - cell viability counter screen (AID 743086).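 Also: HepG2 liver cells carrying the AhR DRE luciferase reporter; series mostly up to about 70 µM; nearly all actives have a fitted effect of over 45% in size.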 In a few lines: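 HepG2-AhR-luc (HG2L7.5c1) cells, 4000/well, were preincubated 5 h at 37C, exposed to compound in qHTS format for 24 hr at 37C, then given CellTiter-Fluor for 30 min; viability was read as fluorescence in the reporter wells.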

Test [11] concerns the target Peroxisome proliferator-activated receptor gamma (Homo sapiens) (UniProt P37231). The test can be described thus: qHTS assay to identify small molecule agonists of the peroxisome proliferator-activated receptor gamma (PPARg) signaling pathway (AID 743094; active = well fitted activation curve with a large enough effect in the signal ratio in the repeat runs, not every such curve was filed as active; the % refers to the signal ratio). In a few lines: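 Reporter activation was scored by fluorescence of cleaved LiveBLAzer B/G substrate (1 h, room temperature) in PPARg-bla HEK293H cells previously treated 17 h at 37C with DMSO-dissolved compounds.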

Test [12] has the same target. Nature of the test: qHTS assay to identify small molecule antagonists of the peroxisome proliferator-activated receptor gamma (PPARg) signaling pathway (AID 743191; calls by dose curve; also: nearly all actives have a fitted effect of over 30% in size; also: potency is read from the fitted curve at half-maximal effect). Put shortly: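 GeneBLAzer PPARg UAS-bla HEK293H cells carrying a UAS-driven beta-lactamase reporter were plated at 3000 cells/well, preincubated 5 h at 37C, then given compound for 17 h at 37C; LiveBLAzer B/G FRET substrate was read after 1 h at room temperature.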

A short description of test [13]: qHTS assay to identify small molecule antagonists of the peroxisome proliferator-activated receptor gamma (PPARg) signaling pathway - cell viability counter screen (AID 743194). Also: nearly all actives have a fitted effect of over 55% in size. Also: potency is read from the fitted curve at half-maximal effect. In a few lines:
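PPARg-UAS-bla HEK293H cells were plated, rested 5 h at 37 C, then treated with compounds plus rosiglitazone (50 nM final) for 17 h at 37 C; viability was then read by CellTiter-Glo luminescence after 30 min at room temperature.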

The nature of test [14]: qHTS assay for small molecule agonists of the antioxidant response element (ARE) signaling pathway (AID 743202; active = well fitted activation curve with a large enough effect in the signal ratio in the repeat runs, not every such curve was filed as active; the % refers to the signal ratio; also: potency is read from the fitted curve at half-maximal effect). In a few lines: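 Following a 16 h, 37 C exposure of reporter HepG2 cells (ARE-driven beta-lactamase, 2,000 cells/well) to compounds, FRET substrate was applied for 2 h at room temperature and fluorescence intensity recorded.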
A short description of test [15]: qHTS assay for small molecule agonists of the antioxidant response element (ARE) signaling pathway - cell viability counter screen (AID 743203; calls by dose curve; also: nearly all actives have a fitted effect of over 55% in size; also: potency is read from the fitted curve at half-maximal effect). In a few lines: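 Viability counter screen: stably transfected ARE-bla HepG2 line, 16 hrs compound exposure at 37C/5% CO2, ATP-based CellTiter-Glo luminescence measured in the reporter wells.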
Test [16] in a line: qHTS assay for small molecule activators of the heat shock response signaling pathway - cell viability counter screen (AID 743209). Also: nearly all actives have a fitted effect of over 50% in size. Also: potency is read from the fitted curve at half-maximal effect. Put shortly:
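Viability of HSE-bla HeLa cells is measured with CellTiter-Glo in the wells already used for the reporter read. Compound exposure lasts 5 h at 37 C, and luminescence is read after 30 min at room temperature.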

The nature of test [17]: qHTS assay for small molecule activators of the heat shock response signaling pathway (AID 743210; active = well fitted activation curve with a large enough effect in the signal ratio in the repeat runs, with a control signal flat, not every such curve was filed as active; the % refers to the signal ratio; also: series mostly up to about 63 µM). Put shortly:
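Heat shock element–beta-lactamase HeLa reporter cells; qHTS with compounds for 5 h at 37 C; detection by FRET substrate fluorescence after 2.5 h at RT.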

Test [18] is described as follows: qHTS assay to identify small molecule agonists of the peroxisome proliferator-activated receptor delta (PPARd) signaling pathway - cell viability counter screen (AID 743211). Also: nearly all actives have a fitted effect of over 55% in size. Also: potency is read from the fitted curve at half-maximal effect. Put shortly:
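HEK293H PPARd-bla, 3000 cells/well; 5 h preincubation 37C/5% CO2; cpd in DMSO, 17 h 37C; B/G FRET substrate 2 h RT; CellTiter-Glo 30 min RT, luminescence.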

Test [19] deals with Estrogen receptor (Homo sapiens) (UniProt P03372). Nature of the test: qHTS assay to identify small molecule antagonists of the estrogen receptor alpha (ER-alpha) signaling pathway (AID 743069; active = well fitted curve in the direction sought with a large enough effect in the signal ratio in the repeat runs, not every such curve was filed as active; the % refers to the signal ratio). In a few lines:
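A 17beta-estradiol challenge was applied right after compound transfer to ER-alpha-UAS-bla HEK293 cells previously kept in charcoal-stripped serum. Plates stood 18 hr at 37C and 5% CO2; fluorescence was read following 2 hr FRET substrate loading at room temperature.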

Aromatase (Homo sapiens), sequence (P11511 whole entry, looked up): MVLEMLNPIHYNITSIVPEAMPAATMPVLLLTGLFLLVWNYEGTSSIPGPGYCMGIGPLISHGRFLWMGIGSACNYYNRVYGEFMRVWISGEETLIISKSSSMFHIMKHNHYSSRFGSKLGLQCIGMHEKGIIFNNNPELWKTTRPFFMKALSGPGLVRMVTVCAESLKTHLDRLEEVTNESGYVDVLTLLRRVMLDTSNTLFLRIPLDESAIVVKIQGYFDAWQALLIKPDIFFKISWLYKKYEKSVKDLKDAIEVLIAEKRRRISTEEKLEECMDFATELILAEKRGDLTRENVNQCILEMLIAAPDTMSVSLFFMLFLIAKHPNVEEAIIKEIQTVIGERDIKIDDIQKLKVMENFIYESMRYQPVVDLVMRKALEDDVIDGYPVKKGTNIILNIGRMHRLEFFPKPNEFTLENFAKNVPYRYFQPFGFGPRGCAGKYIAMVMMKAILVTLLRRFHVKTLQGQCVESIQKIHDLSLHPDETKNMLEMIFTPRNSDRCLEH
Peroxisome proliferator-activated receptor gamma (Homo sapiens), sequence (P37231 whole entry, looked up): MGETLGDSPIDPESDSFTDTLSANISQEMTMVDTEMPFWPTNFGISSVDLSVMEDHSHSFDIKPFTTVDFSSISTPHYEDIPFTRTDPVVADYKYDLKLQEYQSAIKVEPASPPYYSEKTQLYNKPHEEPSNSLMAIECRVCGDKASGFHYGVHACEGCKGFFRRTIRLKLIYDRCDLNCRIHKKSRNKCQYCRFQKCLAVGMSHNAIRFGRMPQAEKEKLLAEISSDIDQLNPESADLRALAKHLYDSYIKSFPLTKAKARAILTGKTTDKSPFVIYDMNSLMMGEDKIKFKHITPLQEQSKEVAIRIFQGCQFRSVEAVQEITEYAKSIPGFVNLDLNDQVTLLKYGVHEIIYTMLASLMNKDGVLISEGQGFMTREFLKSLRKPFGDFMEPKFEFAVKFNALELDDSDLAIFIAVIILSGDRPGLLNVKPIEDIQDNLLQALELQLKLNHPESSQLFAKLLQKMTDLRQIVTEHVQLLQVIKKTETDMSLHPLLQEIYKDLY
Estrogen receptor (Homo sapiens), sequence (P03372 whole entry, looked up): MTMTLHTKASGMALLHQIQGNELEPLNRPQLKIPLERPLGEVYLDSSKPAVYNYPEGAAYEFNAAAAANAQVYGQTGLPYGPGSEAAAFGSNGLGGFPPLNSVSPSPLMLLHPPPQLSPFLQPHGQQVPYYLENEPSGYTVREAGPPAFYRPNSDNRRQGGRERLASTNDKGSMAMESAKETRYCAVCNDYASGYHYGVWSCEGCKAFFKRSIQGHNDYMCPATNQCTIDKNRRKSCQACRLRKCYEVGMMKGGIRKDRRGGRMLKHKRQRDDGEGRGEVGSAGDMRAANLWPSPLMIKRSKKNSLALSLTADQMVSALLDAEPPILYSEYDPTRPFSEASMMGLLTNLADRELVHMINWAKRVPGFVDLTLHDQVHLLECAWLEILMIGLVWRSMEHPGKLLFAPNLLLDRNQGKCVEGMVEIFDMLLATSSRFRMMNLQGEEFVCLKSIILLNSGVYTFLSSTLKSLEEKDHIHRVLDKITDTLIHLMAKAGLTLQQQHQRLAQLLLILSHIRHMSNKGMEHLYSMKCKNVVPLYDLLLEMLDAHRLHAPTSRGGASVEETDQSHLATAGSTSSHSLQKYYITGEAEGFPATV
Aryl hydrocarbon receptor (Homo sapiens), sequence (P35869 whole entry, looked up): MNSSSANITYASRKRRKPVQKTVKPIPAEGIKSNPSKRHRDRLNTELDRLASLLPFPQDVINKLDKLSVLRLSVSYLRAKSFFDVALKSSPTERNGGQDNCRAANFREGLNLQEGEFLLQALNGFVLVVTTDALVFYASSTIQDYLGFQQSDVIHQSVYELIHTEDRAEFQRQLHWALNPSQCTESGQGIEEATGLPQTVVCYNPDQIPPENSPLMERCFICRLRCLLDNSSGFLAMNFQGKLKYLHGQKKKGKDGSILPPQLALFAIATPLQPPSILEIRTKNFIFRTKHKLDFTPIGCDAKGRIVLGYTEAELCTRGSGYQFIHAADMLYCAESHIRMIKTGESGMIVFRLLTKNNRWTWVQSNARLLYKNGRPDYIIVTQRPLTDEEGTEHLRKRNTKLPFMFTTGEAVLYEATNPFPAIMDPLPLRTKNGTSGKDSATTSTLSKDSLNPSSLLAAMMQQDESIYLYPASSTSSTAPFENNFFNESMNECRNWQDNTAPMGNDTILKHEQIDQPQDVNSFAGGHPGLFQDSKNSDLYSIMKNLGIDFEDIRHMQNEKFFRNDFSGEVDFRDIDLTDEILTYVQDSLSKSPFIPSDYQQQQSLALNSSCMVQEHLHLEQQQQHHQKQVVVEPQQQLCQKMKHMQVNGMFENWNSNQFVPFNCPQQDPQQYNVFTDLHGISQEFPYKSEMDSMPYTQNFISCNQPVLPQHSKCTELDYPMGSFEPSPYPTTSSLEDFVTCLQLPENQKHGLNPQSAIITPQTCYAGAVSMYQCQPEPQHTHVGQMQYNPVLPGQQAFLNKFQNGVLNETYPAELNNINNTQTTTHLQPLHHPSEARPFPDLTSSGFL

Regarding `c1ccc2cc3c(ccc4ccccc43)cc2c1`, the Potency entry (in test [1]; in test [2]; in [3]; in [6]; in test [7]; with Aromatase (Homo sapiens)) was “inactive” in each case. Further, the Potency result in test [8], in test [10], in [11], in [12], in test [13] and in [15] was “inactive” in each case. Besides, the Potency entry in test [16], in test [17] and in [18] was “inactive” throughout. The Potency in test [4] is 55.1 µM [activator] (active) and inactive; in test [5] it was 54.6 µM (active) and 48.6 µM (active); in test [9] it was 4.34 µM (active) and 6.86 µM (active); in test [14], 6.11 µM (active).
With `CCN(CC)C(=O)Nc1ccc(OCC(O)CNC(C)(C)C)c(C(C)=O)c1` (stereo not drawn), the Potency result in test [1], in test [2], in test [19], in test [3], in [4] and in test [5] was “inactive” in each case. Moreover, the Potency result (in test [6]; in test [7]; with Aromatase (Homo sapiens); in test [8]; in test [9]; in test [10]) was “inactive” each time. The Potency result in test [11], in [12], in test [14], in [15], in test [16] and in test [17] was “inactive” in each case. Further, in test [18], the Potency result was “inactive”.
Regarding `CO[Si](OC)(OC)c1ccccc1`, the Potency result in test [1], in test [2], in test [19], in test [3], in test [4] and in test [5] was “inactive” throughout. The Potency entry (in test [6]; in test [7]; with Aromatase (Homo sapiens); in test [8]; in test [9]; in test [10]) was “inactive” throughout. Further, the Potency result in test [11], in test [13], in [17] and in test [18] was “inactive” in each case.
Take `Oc1ccc(Cl)cc1Cc1cc(Cl)ccc1O`: the Potency in test [1] was 7.5 µM (active) and 3.12 µM (active) and 5.45 µM (active); in test [3] it was 49.9 µM (active) and 38.9 µM (active); in [6], 33.5 µM (active); with Aromatase (Homo sapiens) it was 29.8 µM (active) and 30.6 µM (active); in test [12] it was 9.95 µM (active) and 26.6 µM (active); in test [13] it was 11.2 µM (active) and 3.89 µM (active) and 16.8 µM (active). For the same compound, the Potency in [15] is 27.8 µM (active) and 54.5 µM (active); in test [16], 22.3 µM (active) and inactive; in test [18], 44.4 µM (active) and 30.9 µM (active) and 29.8 µM (active). The Potency result in [2], in test [19], in test [4], in test [7], in [9] and in test [10] was “inactive” in each case. The Potency result in test [11] was “inactive”.
In the case of `NCCO`, the Potency entry in test [1], in test [2], in [19], in test [3], in [4] and in test [5] was “inactive” in each case. Besides, the Potency result in test [6], in [7], in test [8], in [9], in test [10] and in test [13] was “inactive” in each case. In addition, the Potency result in test [14], in [16], in [17] and in [18] was “inactive” each time. The Potency entry with Aromatase (Homo sapiens) was “inactive and 61.1 µM (active)”.
For `Cc1ccc(-c2cc(C(F)(F)F)nn2-c2ccc(S(N)(=O)=O)cc2)cc1`, the Potency in test [1] is 23.7 µM (active) and 30.5 µM (active) and 54.5 µM (active); in test [3], “inactive and 43.5 µM (active)”; in [4], 23.9 µM [activator] (active) and inactive; in test [5], 7.5 µM (active); in the test with Aromatase (Homo sapiens), 29.8 µM (active) and 30.5 µM (active); in test [8], “inactive and 54.3 µM (active)”. The Potency in [14] is 26.6 µM (active); in test [15], 61.1 µM (active) and inactive; in test [18] it was 54.9 µM (active). For the same compound, the Potency entry in test [2], in [6], in [7], in [9], in test [10] and in [11] was “inactive” throughout. Moreover, the Potency entry in test [12], in test [13] and in test [17] was “inactive” throughout.
`O=C(O)c1cccc(C(=O)O)c1`: the Potency entry in test [1], in test [2], in [19], in test [3], in test [4] and in test [5] was “inactive” in each case. In addition, the Potency entry (in test [6]; in test [7]; with Aromatase (Homo sapiens); in test [8]; in [9]; in [10]) was “inactive” throughout. Besides, the Potency result in [11], in test [12], in test [13], in test [15], in [16] and in test [17] was “inactive” throughout. Besides, the Potency result in [18] is “inactive”.
As for `CCOc1ccccc1C(N)=O`, the Potency entry in [1], in test [2], in test [19], in test [3], in test [4] and in test [5] was “inactive” throughout. The Potency result (in test [6]; in test [7]; with Aromatase (Homo sapiens); in test [8]; in [9]; in test [10]) was “inactive” throughout. The Potency entry in test [11], in [12], in test [13], in test [14], in test [16] and in [17] was “inactive” each time. Moreover, the Potency entry in test [18] is “inactive”.
As for `CC1COC(=O)O1` (stereo not drawn), the Potency entry in [1], in test [2], in test [3], in [4], in test [5] and in [6] was “inactive” in each case. Moreover, the Potency entry (in test [7]; with Aromatase (Homo sapiens); in test [8]; in test [9]; in [10]; in test [11]) was “inactive” throughout. Further, the Potency entry in test [12], in test [13], in test [14], in test [16], in test [17] and in test [18] was “inactive” throughout.
Turning to `c1ccc2c(c1)CCCC2C1=NCCN1` (stereo not drawn), the Potency result in test [1], in test [2], in test [19], in test [3], in [4] and in test [5] was “inactive” throughout. The Potency result (in test [6]; in test [7]; with Aromatase (Homo sapiens); in test [8]; in test [9]; in test [10]) was “inactive” throughout. Also, the Potency result in test [11], in test [12], in [14], in test [15], in test [16] and in [17] was “inactive” throughout. Moreover, the Potency entry in test [18] is “inactive”.
For the compound `CCCCN(CCO)CCCC`, the Potency result in [1], in [2], in test [3], in test [4], in test [5] and in [6] was “inactive” each time. In addition, the Potency entry (in test [7]; in the test with Aromatase (Homo sapiens); in [8]; in [9]; in [10]; in test [11]) was “inactive” each time. Also, the Potency result in test [12], in test [13], in test [14], in [15], in test [16] and in [17] was “inactive” in each case. Besides, the Potency result in test [18] was “inactive”.
Consider `C=CC(=O)OCCCCCCCC`, for which the Potency entry in test [1], in [2], in [19], in test [3], in test [4] and in [5] was “inactive” in each case. For the same compound, the Potency result (in test [6]; in [7]; with Aromatase (Homo sapiens); in [8]; in [9]; in test [10]) was “inactive” in each case. Further, the Potency entry in test [11], in test [12], in test [14], in test [15], in test [16] and in test [17] was “inactive” each time. In addition, the Potency result in test [18] is “inactive”.
